Measured values from PubChem BioAssay AID1159580 (chemical genetic matrix, 2015).
Among all 5,500 compounds or so, about 2,000 (36%) were called active. Inconclusive results (about 18%) are left out. Rule as the data show it: active = normalized growth mostly below about 0.91 (no sharp cut-off); inconclusive = no clear call, values can overlap the other calls; inactive = mostly above about 0.92. Some of the results follow.

Test: chemical genetic growth profiling, strain panel (AID 1159580);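 also: tested at 20 µM; growth read once vehicle control cultures reached saturation at 30 °C; 1 = growth at the plate median or of vehicle wells; lower values mean less growth of the strain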
Settings: S. cerevisiae deletion strains, growth OD

Measured: normalized growth

Cc1cc(N)c2ccccc2[n+]1CCCCCCCCCCCCCC[n+]1c(C)cc(N)c2ccccc21
active: locus YAL013W, strain DEP1, stronger effect = lower value 0.365 | locus YAL040C, strain CLN3, stronger effect = lower value 0.0844 | locus YCL061C, strain MRC1 (second series), stronger effect = lower value 0.0514 | locus YDR150W, strain NUM1, stronger effect = lower value 0.0556 | locus YDR363W, strain ESC2, stronger effect = lower value 0.0835 | locus YER002W, strain NOP16, stronger effect = lower value 0.0687 | locus YNL175C, strain NOP13, stronger effect = lower value 0.0676 | locus YNL197C, strain WHI3, stronger effect = lower value 0.0663 | locus YNL224C, strain SQS1, stronger effect = lower value 0.068 | locus YOR083W, strain WHI5 (second series), stronger effect = lower value 0.0774
